Screening data: PubChem BioAssay, Paczesny and Yang Labs, IUPUI and University of Michigan
ST2 IL33 inh: inhibitors of human ST2 (IL1RL1) binding to IL-33; Q01638; AlphaLISA ST2-Fc/biotin-IL-33 interaction, 1 h; inhibition, % for hits at 17 µM; 78,000 compounds, 2.3% hits; AID 1259354; in the data active = inhibition above about 30%
Target sequence (Q01638 whole entry, looked up): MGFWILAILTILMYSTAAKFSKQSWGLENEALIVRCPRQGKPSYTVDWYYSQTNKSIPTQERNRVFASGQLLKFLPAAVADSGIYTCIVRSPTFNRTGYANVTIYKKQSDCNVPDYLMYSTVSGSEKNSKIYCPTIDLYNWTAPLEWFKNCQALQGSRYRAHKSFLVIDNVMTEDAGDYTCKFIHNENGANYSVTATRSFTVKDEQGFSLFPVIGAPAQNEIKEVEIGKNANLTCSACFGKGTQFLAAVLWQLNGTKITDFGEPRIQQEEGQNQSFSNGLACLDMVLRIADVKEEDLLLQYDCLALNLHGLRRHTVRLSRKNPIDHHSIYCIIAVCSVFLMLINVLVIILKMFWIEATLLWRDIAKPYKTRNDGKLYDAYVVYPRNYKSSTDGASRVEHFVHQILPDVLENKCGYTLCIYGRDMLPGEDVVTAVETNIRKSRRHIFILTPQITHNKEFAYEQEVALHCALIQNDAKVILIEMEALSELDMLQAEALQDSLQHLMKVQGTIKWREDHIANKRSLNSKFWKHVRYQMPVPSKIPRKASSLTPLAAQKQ
The depositor's hits bear a star; i = inactive. Shown is part of a subset that was picked to be rich in hits.

SMILES | ST2 IL33 inh
CC(C)c1ccc(NC(=O)O[C@@H]2CO[C@H]3[C@@H]2OC[C@@H]3NC(=S)Nc2ccccc2)cc1 | i
C=CCn1c(-c2ccccc2)csc1=Nc1cccc([N+](=O)[O-])c1 | 59%*
CCC1=C(C)/C(=C\c2[nH]c(C)c(CC)c2C)N=C1C | 78%*
Cc1ncc2c(c1CNC(=O)/C=C/c1cccs1)CCN(C(=O)c1ccc(-n3cccn3)cc1)C2 | i
CN(C)CCNc1ccc(Cl)cc1[N+](=O)[O-] | i
COc1ccc(O)c(C2=Nc3ccccc3N=C(c3ccc(F)cc3)C2)c1 | 32%*
Cc1ccccc1C(=O)Nc1ccc([N+](=O)[O-])cc1 | i
CN1C[C@@H](NS(=O)(=O)c2ccccc2)C[C@H]1c1nc(-c2ccc(Cl)cc2)no1 | i
CC(=O)C1=NN(c2ccccc2)C2C(=O)N(c3ccc(C)cc3)C(=O)C12 (stereo unspecified) | i
Cc1ccc(S(=O)(=O)C2(C(=O)NCc3ccccc3)CC2)cc1 | i
C=C(C)COc1ccc2cc(-c3nc4ccccc4s3)c(=O)oc2c1 | i
CC(C)c1ccc(NC(=O)c2ccc(Cl)cc2[N+](=O)[O-])cc1 | i
COc1ccc(OC)c(CNC(=O)C2CCCN2c2nnc(N3CCCC3=O)s2)c1 (stereo unspecified) | i
CC(=O)N(CN1C(=O)c2ccc(Br)cc2C1=O)c1cccc(C(=O)O)c1 | 45%*
CC(=O)Nc1ccc(S(=O)(=O)Nc2ccc(C(F)(F)F)cc2[N+](=O)[O-])cc1 | i
COc1ccc(CNc2c([N+](=O)[O-])c(=O)oc3ccccc23)cc1 | i
O=C(O)c1cc(-c2cc(C(=O)O)c3ccccc3n2)nc2ccccc12 | i
COc1ccc(/C=C/C(=O)O[C@@H]2[C@@H](O[C@@H]3O[C@H](CO)[C@@H](O)[C@H](O)[C@H]3O)[C@@H](O)[C@H](O[C@H]3C4C=CO[C@@H](O[C@@H]5O[C@H](CO)[C@@H](O)[C@H](O)[C@H]5O)C4[C@@]4(CO)O[C@@H]34)O[C@H]2C)cc1 (stereo partly specified) | i
COc1ccc(OC)c(NS(=O)(=O)c2cc(Br)cc3c2N(C(C)=O)C(C)C3)c1 (stereo unspecified) | i
CC1=CC(C)(C)N(C(=O)CN2C(=O)c3ccccc3C2=O)c2ccccc21 | i
N=C1S/C(=C\c2ccc(-c3ccc([N+](=O)[O-])cc3)o2)C(=O)N1c1nccs1 | 34%*
CCc1nccn1CCC(=O)Nc1ccc(NC(=O)c2coc(C)c2)cc1 | i
COc1ccc(C2=NN(CN3C(=O)C(=O)c4ccccc43)C(c3cccc([N+](=O)[O-])c3)C2)cc1 (stereo unspecified) | 39%*
COc1ccc(S(=O)(=O)Nc2ccccc2Br)cc1OC | i
O=c1[nH]c2c(s1)C(c1ccc(Cl)cc1)C1C3CCC(C3)C1S2 (stereo unspecified) | i
SMILES | ST2 IL33 inh
CC1CC(C)CN(C(=O)c2ccc3c(c2)NC(=O)C(N2CCCCC2)S3)C1 (stereo unspecified) | i
c1cn(-c2ccc(-c3noc([C@@H]4CCCN4)n3)cn2)cn1 | i
O=C(CC(=O)N(Cc1cccnc1)C[C@@H]1CCC(=O)N1)Nc1ccc(F)c(Cl)c1 | i
CC(C)CNC(=O)NCCc1nc2cccnc2n1Cc1ccccc1 | i
OC1(c2ccccc2)CCN(Cc2cnc3c(-c4ccccc4)cnn3c2)CC1 | 33%*
O=C1C(=O)N(CCc2ccccc2)C(c2ccc(Cl)cc2)C1=C(O)c1ccccc1 (stereo unspecified) | i
C=CCN(CC=C)C(=O)CN1CC=C(n2c(=O)[nH]c3ccccc32)CC1 | 31%*
O=C(O)c1cc(-c2c[nH]c3ccccc23)n[nH]1 | i
Cc1nccn1-c1c2c(c(C#N)c3nc4ccccc4n13)CCC2 | i
CCOC(=O)c1sc(=Nc2ccccc2)n(-c2ccccc2)c1C | i
COc1cccc(/C=c2\sc3nnc(-c4ccc(C)cc4)n3c2=O)c1 | i
CN1C[C@@H](NC(=O)c2ccco2)C[C@H]1c1nc(-c2cccnc2)no1 | 49%*
CC1=C(C#N)C(=O)NC(=O)/C1=C\c1ccc(-c2cccc([N+](=O)[O-])c2)o1 | 30%*
Cc1ccc(OCCn2c3ccccc3c3ccccc32)c([N+](=O)[O-])c1 | i
NC(=O)CC(NC(=O)c1ccco1)C(=O)O (stereo unspecified) | i
CCN(CC)S(=O)(=O)c1ccc(NC(=O)C2CC2)cc1 | i
O=C1NC(=Nc2ccccc2)SC1Cc1cccc([N+](=O)[O-])c1 (stereo unspecified) | i
COc1ccc(/C=C2\C(=O)N(c3ccccc3)N=C2C)cc1[N+](=O)[O-] | i
CC(=O)c1ccc(SCC(=O)Nc2ccccc2)c([N+](=O)[O-])c1 | i
CC(=O)NC(=O)c1cc2cc(Br)ccc2oc1=Nc1cccc(F)c1 | i
COc1cc(/C=C2/C(=O)N(c3ccc(C(C)=O)cc3)N=C2C)ccc1OCc1ccccc1 | i
COc1ccc(C2=N/C(=C\c3cccc(C(F)(F)F)c3)C(=O)O2)cc1OC | i
COc1ccc2cc3cc(C(=O)Nc4ccc(F)cc4Cl)oc3nc2c1 | i
Cc1ccc(N2CC(NC(=O)c3ccc(Br)cc3)CC2=O)cc1 (stereo unspecified) | i
O=C(C1CC1)N1CCc2cc(Br)cc(S(=O)(=O)NCc3cccnc3)c21 | i
SMILES | ST2 IL33 inh
NC(=O)[C@H](Cc1ccc(O)cc1)NC(=O)C1=C[C@@H](NC(=O)c2cnccn2)[C@@H](O)[C@H](O)C1 | 44%*
COc1cccc(Nc2nc3ccccc3nc2NS(=O)(=O)c2ccc(NC(C)=O)cc2)c1 | 37%*
O=C(NCCc1ccccc1)c1cccn2c(=O)c3sccc3nc12 | i
Cc1ccc(NC(=O)Nc2c(C)nc3nc[nH]n3c2=O)c(C)c1 | i
Nc1ccc(Oc2ccc(-c3nc(N)nc(N)n3)cc2)cc1 | i
CCc1ccc(C(=O)c2c[nH]c3ccc(F)cc3c2=O)cc1 | 42%*
COc1ccccc1/C=C1/SC(=Nc2ccccc2Cl)NC1=O | 33%*
O=C1c2cccc(Oc3ccc(Cl)cc3)c2C(=O)N1CC1CCCO1 (stereo unspecified) | i
Cc1ccc(-c2cnc3ccccc3n2)cc1[N+](=O)[O-] | i
CC(=O)Oc1ccc([C@H]2C(C#N)=C(N)OC3=C2C(=O)CC(C)(C)C3)cc1 | i
COc1cc([N+](=O)[O-])cc(C=Nc2ncccc2O)c1O | 42%*
O=C(Nc1ccc(F)c(Cl)c1)c1cc(-c2ccc3c(c2)OCO3)on1 | i
CCc1c(C)c(C#N)c2nc3ccccc3n2c1-n1ccnc1C | i
CCn1cc(C(=O)N2CCCCC2C)c2cc(OC)c(OC)cc2c1=O (stereo unspecified) | i
COc1cccc(C2=NN(C(=O)Cc3ccc([N+](=O)[O-])cc3)C(O)(C(F)(F)F)C2)c1 (stereo unspecified) | i
COc1ccc2oc(=Nc3ccc(Cl)cc3Cl)c(C(=O)NC(C)=O)cc2c1 | 33%*
CC1=NN(C(=O)c2ccccc2)C(O)(c2ccc(Br)cc2)C1 (stereo unspecified) | i
O=C1CO[C@H]2CN(Cc3ccc(F)c(F)c3)C[C@H]2N1CC1CC1 | i
N#Cc1ccc(Oc2ccc(C(=O)c3ccccc3)cc2)cc1C#N | i
Cc1ccc(N2C(=O)C(N3C(=O)c4cccc([N+](=O)[O-])c4C3=O)C2c2cccs2)cc1F (stereo unspecified) | 32%*
CCCOC(=O)C1=C(C)NC(=O)NC1c1cccc(Oc2ccccc2)c1 (stereo unspecified) | i
CNC(=O)C(=O)Nc1c(C)cccc1C | i
O=C(Nc1ccc(Nc2ccccc2)cc1)c1ccc(Cl)cc1[N+](=O)[O-] | 43%*
CCc1csc(Cn2cc(C(C)c3ccccc3)nn2)n1 (stereo unspecified) | i
CN1CCN(C(=O)CN2C(=O)S/C(=C/c3ccccc3)C2=O)CC1 | i
SMILES | ST2 IL33 inh
O=C(NCc1ccccc1)NS(=O)(=O)c1ccccc1Cl | i
O=C(NCCN1CCOCC1)c1ccc2c(c1)N(Cc1c(F)cccc1Cl)C(=O)CS2 | i
CC1CCN(Cc2cc([N+](=O)[O-])c(O)c3ncccc23)CC1 | i
Cc1cc(CN(C)C(=O)c2sc3ncnc(NC[C@H]4C[C@@H]5C=C[C@H]4C5)c3c2C)on1 | i
CCCc1nnc([C@H]2CCN(Cc3ccc(C)o3)C2)o1 | i
CN(C)c1cc(N(C)Cc2cc(C(C)(C)C)n[nH]2)ncn1 | i
COc1cc2c(cc1OC)C(C(=O)N1CC(C)CC(C)C1)C(c1cccs1)N(C)C2=O (stereo unspecified) | i
Cc1cccc(=O)n1CCC(=O)N1CC[C@@](C)(O)[C@@H](Cc2ccccc2)C1 | i
CC(C)(C)Sc1ccc(SC#N)s1 | i
CCCS(=O)(=O)N1CCC(C(=O)NCCCN2CCCCC2C)CC1 (stereo unspecified) | i
